PLAP activator = activators of human placental alkaline phosphatase; purified PLAP enzyme, luminescent substrate read-out; hits give high values; activation fold at 20 µM; 96,000 tested, 1.2% active; AID 696; in the data active = activation fold above about 2
Target sequence (P05187 whole entry, looked up): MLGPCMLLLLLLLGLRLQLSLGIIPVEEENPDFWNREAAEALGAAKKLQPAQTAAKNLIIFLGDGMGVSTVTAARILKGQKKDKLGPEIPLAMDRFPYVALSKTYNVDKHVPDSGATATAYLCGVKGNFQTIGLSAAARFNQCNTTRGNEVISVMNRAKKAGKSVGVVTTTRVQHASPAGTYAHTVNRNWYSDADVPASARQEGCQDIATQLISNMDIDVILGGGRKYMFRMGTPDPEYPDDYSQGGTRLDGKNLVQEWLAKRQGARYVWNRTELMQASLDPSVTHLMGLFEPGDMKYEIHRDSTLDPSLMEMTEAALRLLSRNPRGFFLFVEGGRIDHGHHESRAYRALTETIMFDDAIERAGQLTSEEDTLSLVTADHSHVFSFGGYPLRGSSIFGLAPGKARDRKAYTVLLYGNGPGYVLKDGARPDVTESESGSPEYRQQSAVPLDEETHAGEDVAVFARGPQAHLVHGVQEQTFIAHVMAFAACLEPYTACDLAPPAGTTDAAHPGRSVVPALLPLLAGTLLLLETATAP
CYP2C19 activ = activators of human cytochrome P450 2C19; P33261; activation factor at 5 µM; 96,000 tested, under 10 active; recombinant CYP2C19, luciferin-H EGE luminescence; hits give high values; 0 = fully inhibited enzyme, 1 = untreated enzyme;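 active = activation factor of at least 2 at 5 µM in the primary screen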
CYP2C9 inh = inhibitors of human CYP2C9; P11712; CYP2C9 Supersomes, luciferin-H conversion, luminescence; inhibition, % at 5 µM; 96,000 tested, 20% active; AID 777;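 active = blocking of liver enzyme CYP2C9 beyond about 50% at 5 µM, limit read from the data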
CYP2C9 activ = increases human cytochrome P450 2C9 activity; recombinant CYP2C9, luciferin-H conversion, luminescence; hits give high values; factor 1 = untreated enzyme, 0 = blocked; P11712; activation factor at 5 µM; 96,000 tested, 1.4% active; AID 1024;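 active = activation factor of 2 or more for CYP2C9 at a 5 µM dose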
CYP2C19 inhib = inhibitors of human CYP2C19. P33261. CYP2C19 Supersomes, luciferin-H EGE luminescence, 30 min. inhibition, % at 5 µM. 96,000 tested, 21% active;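 active = CYP2C19 inhibition above a set limit at 5 µM in the primary screen, cut at about 50% in these data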
A number is an active result. This is a sample that favours compounds with a hit; in the whole collection about 31% have one here.

For Cc1noc(NS(=O)(=O)c2ccc(NC(=O)CCC3CCCCC3)cc2)c1C the results were PLAP activator inactive, CYP2C19 activ inactive, CYP2C9 inh inactive, CYP2C9 activ inactive and CYP2C19 inhib inactive.
For CCOC(=O)C1=C(N)n2c(s/c(=C\c3cccs3)c2=O)=C(C(=O)OCC)C1c1cccs1 (stereo not drawn) the results were PLAP activator inactive, CYP2C19 activ inactive, CYP2C9 inh 78.5, CYP2C9 activ inactive and CYP2C19 inhib inactive.
For CC1(C)CC(=O)C(C(=O)/C=C/NCCc2ccccc2)C(=O)C1 the results were PLAP activator inactive, CYP2C19 activ inactive, CYP2C9 inh 74, CYP2C9 activ inactive and CYP2C19 inhib inactive.
For CCOc1ccc(S(=O)(=O)N2CCN(Cc3ccccc3)CC2)c2cccnc12 the results were PLAP activator inactive, CYP2C19 activ inactive, CYP2C9 inh inactive, CYP2C9 activ inactive and CYP2C19 inhib inactive.
For Cc1ccc(NS(=O)(=O)c2cc(C(N)=O)ccc2C)cc1 the results were PLAP activator inactive, CYP2C19 activ inactive, CYP2C9 inh 67, CYP2C9 activ inactive and CYP2C19 inhib 94.
`Cc1cc(NC(=O)CSc2c(C)[nH]c3ccccc23)no1` gave PLAP activator inactive, CYP2C19 activ inactive, CYP2C9 inh inactive, CYP2C9 activ inactive and CYP2C19 inhib 65.7.
`CCCC(=O)OCC(=O)Nc1cc(C(C)(C)C)nn1-c1ccccc1` gave PLAP activator inactive, CYP2C19 activ inactive, CYP2C9 inh inactive, CYP2C9 activ inactive and CYP2C19 inhib inactive.
CN(C)/C=C1/Sc2ccccc2C1=O was read as PLAP activator inactive, CYP2C19 activ inactive, CYP2C9 inh inactive, CYP2C9 activ inactive and CYP2C19 inhib inactive.
For O=C(CSc1cn(CCNC(=O)c2ccc3ccccc3c2)c2ccccc12)NCc1ccco1 the results were PLAP activator inactive, CYP2C19 activ inactive, CYP2C9 inh inactive, CYP2C9 activ inactive and CYP2C19 inhib inactive.
CCOC(=O)c1cc(-c2nnc(SCC(=O)Nc3ccc(F)cc3)o2)c(C)nc1C was read as PLAP activator inactive, CYP2C19 activ inactive, CYP2C9 inh 50.6, CYP2C9 activ inactive and CYP2C19 inhib inactive.
Screening CN1C(=O)/C(=C/c2cn(CC(=O)N3CCCCC3)c3ccccc23)c2ccccc21 returned PLAP activator inactive, CYP2C19 activ inactive, CYP2C9 inh 98.0, CYP2C9 activ inactive and CYP2C19 inhib 75.1.
For C=CCNC(=S)N/N=C/c1ccc(OCc2ccccc2Cl)cc1 the results were PLAP activator inactive, CYP2C19 activ inactive, CYP2C9 inh inactive, CYP2C9 activ inactive and CYP2C19 inhib inactive.
Screening O=C(NCCCN1CCOCC1)c1ccc(Cl)s1 returned PLAP activator inactive, CYP2C19 activ inactive, CYP2C9 inh inactive, CYP2C9 activ inactive and CYP2C19 inhib inactive.
`CCOc1ccccc1C1CC(c2ccc(Br)cc2)Nc2nc(N)nn21` (stereo not drawn) gave PLAP activator inactive, CYP2C19 activ inactive, CYP2C9 inh inactive, CYP2C9 activ inactive and CYP2C19 inhib 64.0.
CC1=CCC2C(=O)N(C(C)c3ccccc3)C(=O)C2C1 (stereo not drawn) was read as PLAP activator inactive, CYP2C19 activ inactive, CYP2C9 inh inactive, CYP2C9 activ inactive and CYP2C19 inhib 93.8.
For Cc1ccccc1OCC(=O)Nc1cccc(NC(=O)c2ccco2)c1 the results were PLAP activator inactive, CYP2C19 activ inactive, CYP2C9 inh inactive, CYP2C9 activ inactive and CYP2C19 inhib 71.8.
`Cc1onc(-c2ccccc2Cl)c1C(=O)Nc1ccccc1C(=O)NC(C)C` gave PLAP activator inactive, CYP2C19 activ inactive, CYP2C9 inh 79, CYP2C9 activ inactive and CYP2C19 inhib inactive.
O=C(c1cccc2cccc(O)c12)N1CCCCC1 was read as PLAP activator inactive, CYP2C19 activ inactive, CYP2C9 inh inactive, CYP2C9 activ inactive and CYP2C19 inhib inactive.
For O=C(COC(=O)c1ccc(N2CCCC2=O)cc1)NCc1ccco1 the results were PLAP activator inactive, CYP2C19 activ inactive, CYP2C9 inh inactive, CYP2C9 activ inactive and CYP2C19 inhib inactive.
Screening CCCCn1nnnc1NCc1cc(OC)c(OC)cc1OC returned PLAP activator inactive, CYP2C19 activ inactive, CYP2C9 inh inactive, CYP2C9 activ inactive and CYP2C19 inhib 60.7.
`NCCOc1ccccc1Cc1ccccc1` gave PLAP activator inactive, CYP2C19 activ inactive, CYP2C9 inh inactive, CYP2C9 activ inactive and CYP2C19 inhib inactive.
For Cc1ccn2c(-c3csc(NCc4ccco4)n3)c(C)nc2c1 the results were PLAP activator inactive, CYP2C19 activ inactive, CYP2C9 inh inactive, CYP2C9 activ inactive and CYP2C19 inhib inactive.
`CC(=O)c1c(C)[nH]c(C(=O)CSc2nnc(-c3ccccc3)o2)c1C` gave PLAP activator inactive, CYP2C19 activ inactive, CYP2C9 inh inactive, CYP2C9 activ inactive and CYP2C19 inhib 57.
For Cc1c(NS(=O)(=O)c2cccc(C(=O)NCc3ccncc3)c2)c(=O)n(-c2ccccc2)n1C the results were PLAP activator inactive, CYP2C19 activ inactive, CYP2C9 inh inactive, CYP2C9 activ inactive and CYP2C19 inhib inactive.
Screening O=C(CSc1nnc(-c2ccccc2)o1)c1ccc2c(c1)OCCO2 returned PLAP activator inactive, CYP2C19 activ inactive, CYP2C9 inh inactive, CYP2C9 activ inactive and CYP2C19 inhib inactive.
For COc1cc(-c2nnc(SCC(=O)N(Cc3ccccc3)C(C)(C)C)o2)cc(OC)c1OC the results were PLAP activator inactive, CYP2C19 activ inactive, CYP2C9 inh inactive, CYP2C9 activ inactive and CYP2C19 inhib 85.
For CCOc1ccccc1Nc1ccc(C(=O)O)cc1NC(C)=O the results were PLAP activator inactive, CYP2C19 activ inactive, CYP2C9 inh inactive, CYP2C9 activ inactive and CYP2C19 inhib inactive.
For CC(C)=CC(=O)Nc1nnc(-c2cccnc2)s1 the results were PLAP activator inactive, CYP2C19 activ inactive, CYP2C9 inh inactive, CYP2C9 activ inactive and CYP2C19 inhib 87.
Screening CCOC(=O)c1c(C)[nH]c(C(=O)O)c1C returned PLAP activator inactive, CYP2C19 activ inactive, CYP2C9 inh inactive, CYP2C9 activ inactive and CYP2C19 inhib inactive.
CCC(C)(C)NC(=O)C(c1cccc(OC)c1)N(C(=O)c1ccn[nH]1)c1cccc(OC)c1 (stereo not drawn) was read as PLAP activator 2.9, CYP2C19 activ inactive, CYP2C9 inh inactive, CYP2C9 activ inactive and CYP2C19 inhib 74.
Screening CCc1ccccc1NC(=S)N1CCC(C(=O)c2ccc(F)cc2)CC1 returned PLAP activator inactive, CYP2C19 activ inactive, CYP2C9 inh inactive, CYP2C9 activ inactive and CYP2C19 inhib inactive.
CCCCN(CCCC)CP(=O)(c1ccccc1)c1ccccc1 was read as PLAP activator inactive, CYP2C19 activ inactive, CYP2C9 inh inactive, CYP2C9 activ inactive and CYP2C19 inhib inactive.
For O=C(NNc1nc(-c2ccccc2)cs1)c1ccccc1 the results were PLAP activator inactive, CYP2C19 activ inactive, CYP2C9 inh 53, CYP2C9 activ inactive and CYP2C19 inhib inactive.
